Results published in the supplement of paper PMC6555819.

Assays:
Assay in all cases: PBM binding z-score (relative to random genomic background probes); higher = stronger binding; sequences stand for … in GC…GCGATTGACAGCGTAGAATGAAGG
[1] = test system: RARb homodimer (NR concentration 270 nM)
Procedure, shortened: (§1)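 Ligand-free nuclear receptor dimers were bound for 1 h to custom Agilent 4×180K protein-binding microarrays. Detection used antibodies against each partner (one per run). Binding z-scores rest on regression-normalized fluorescence, with random background probes as the reference.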

[2] = test system: RARg:RXRa (NR concentration 270 nM, RXRa partner concentration 90 nM)
Procedure, shortened: as §1

[3] = test system: RARg homodimer (NR concentration 270 nM)
Procedure, shortened: as §1

[4] = test system: RXRa DBDmut IVT, anti-RXR (DBD mutation: RXRa K156A/R161A, NR concentration 90 nM)
Procedure, shortened: as §1

[5] = test system: RXRa homodimer (NR concentration 180 nM)
Procedure, shortened: as §1

[6] = test system: THRa:RXRa (NR concentration 90 nM, RXRa partner concentration 90 nM)
Procedure, shortened: as §1

[7] = test system: THRa homodimer (NR concentration 90 nM)
Procedure, shortened: as §1

[8] = test system: VDR homodimer (NR concentration 270 nM)
Procedure, shortened: as §1

Row | Sequence | PBM binding z-score [1] | PBM binding z-score [2] | PBM binding z-score [3] | PBM binding z-score [4] | PBM binding z-score [5] | PBM binding z-score [6] | PBM binding z-score [7] | PBM binding z-score [8]
1 | TCTCGGAGGACACGAAGGTCAGAGTTTTCCAGAG | 3.77 | 3.25 | 3.92 | 0.753 | 2.03 | 2.83 | 1.19 | 1.93
2 | TCTTGTACATCAAGCAGGTTAAGAAAGCCTGAGT | 0.323 | 0.395 | 0.0243 | 0.896 | 0.677 | 0.334 | -0.0584 | 0.438
3 | TCTAGCACGCCAGAGGGTCACTCAAGAGGTACGG | 2.3 | 2.29 | 1.68 | 0.0776 | 2.41 | 1.48 | -0.414 | 0.501
4 | TCATATAGGTAAAGGCGAAAGTCGAACGATATGA | -0.012 | 0.425 | 0.439 | 0.563 | 0.727 | -0.186 | -0.507 | -0.251
5 | ATTCAAAGTTCAGGACGAGGTAACGTAAAGCACG | 3.31 | 4.56 | 4.73 | 2.99 | 3.08 | 3.82 | 2.01 | 2.3
6 | TCGAATAGGTTACCAATGGGGCATTCAGCTTTCT | 1.21 | 2.11 | 0.782 | 1.09 | 1.39 | 0.655 | -0.381 | -0.151
7 | ATCTCTAAGTAAGACTCAGTTCAGTGAAGAACGC | 0.513 | 0.345 | 0.42 | 0.804 | -0.0426 | 0.401 | 0.351 | 1.57
8 | CCTCGGGGGACAACAGGAGGTCAGAGCTGCCAGA | 3.75 | 4.66 | 4.32 | 0.347 | 2.89 | 3.22 | 1.07 | 1.19
9 | TTACCAAGGTGAGCTTAGGTCGTTGATCCAACTC | 1.27 | 0.36 | 0.732 | -0.17 | 0.352 | 3.88 | 0.952 | -0.0607
10 | ATACCAAGGTGATCATGAGGTCGTTGATACTAAC | 1.85 | 2.23 | 1.18 | 1.08 | 1.75 | 3.55 | 2.94 | 3.15
11 | GCTTGTTGATCAAGGTTAAGAAAGACTAAGCTAA | 0.2 | 0.237 | 0.0786 | 0.0866 | 0.387 | 1.23 | -0.213 | -0.369
12 | TCGAGTAGGTTAGAGGCATTCAGAATGGCGTCGA | -0.851 | -0.25 | -0.164 | -0.37 | 0.0736 | -1.08 | -1.15 | -0.449
13 | ATCGAAAGGTCGAGGTTAGTATAGAGAAAGGGAA | 2.8 | 4.49 | 4.52 | 1.18 | 4.37 | 2.51 | 0.341 | 0.514
14 | CCTATTAGTTGACCATAAGGGCAGCCGAAGCTCG | 1.55 | 0.749 | 0.64 | 0.252 | 0.392 | 1.36 | 0.892 | 0.242
15 | TCATATAGGTAAACAGGTGAAAGCCCGTAAGTTA | 0.749 | 0.546 | 0.364 | 1.2 | 1.64 | 0.571 | 0.487 | -0.138
16 | AATACAGGGTCATCGTAGGCCAGAGTACGCACAG | 3.55 | 5.49 | 5.05 | 3.55 | 6.83 | 4.6 | 1.54 | 3.35
17 | CCGATTGGGGCAAAGGTTACCATACTCAGTACGA | 2.03 | 3.52 | 1.64 | 0.678 | 3.76 | 1.84 | -0.136 | 0.0147
18 | GCAGACAGGTGACACGCAGGTAACTCAGGGTGGC | 0.28 | 0.798 | 0.52 | -0.855 | 0.715 | 0.997 | -0.377 | -0.397
19 | TCAGACAGGTGAAGGTAACACAGGTACGCAGTCG | 1.34 | 0.896 | 1 | 1.56 | 1.54 | 1.36 | 0.868 | 0.48
20 | GGAACGAGGGCATTCGACTTGATAGCATGGCGAT | 0.502 | 1.11 | 1.52 | 3.17 | 0.731 | 0.81 | -0.453 | 2.32
21 | AGTCAAAGTTCACTAGGTAACGTATGATTCAGCT | 3.72 | 4.86 | 5.88 | 4.22 | 3.76 | 2 | 0.141 | 3.34
22 | ATCTAAAGGTCGACGAGGTGAGTATACACCGTTT | 3.05 | 4.38 | 4.38 | 1.52 | 4.1 | 3.82 | 0.836 | 1.29
23 | CCAGACAGGTGAAAGGTAACTGAGTCTGGTACGC | 0.792 | 1.55 | 0.856 | -0.0997 | 2.19 | 0.931 | -0.381 | -0.0816
24 | GGAACGAGGGCCAGTTGATAGCAGAGTTTGATGG | 0.014 | -0.18 | 0.0481 | -0.0614 | 0.143 | -0.74 | -0.812 | -0.327
25 | ATCGAAAGGTCGAGGTGGGTATAGAGAAAGGGAA | 3.07 | 4.26 | 4.29 | 1.35 | 4.24 | 2.64 | 0.668 | 1.09
26 | GGAACGAGGGCAAGTTGAAAGCAGAGTTTGATGG | 1.57 | 1.12 | 1.98 | 2.41 | 0.747 | 1.12 | 0.0724 | 1.92
27 | TTACCAAGGTGTAAGGTCGTTGATGCACGCCTTG | 0.961 | 0.528 | 0.368 | 0.411 | 1.35 | 2.49 | 1.59 | 1.62
28 | GCTATTAGTTGAAAGGCCAACCGAATGATTCTCG | 1.27 | 0.828 | 0.862 | 1.04 | 0.44 | 0.141 | -0.222 | 0.0426
